# Assay results: PubChem BioAssay (Tox21)
# Results filed as inconclusive are left out. Calls of active or inactive are those of the source. Calls follow the shape of the full dose curve.
# Assay: qHTS assay to identify small molecule agonists of the progesterone receptor (PR) signaling pathway - cell viability counter screen (AID 1346799); also: nearly all actives have a fitted effect of over 45% in size
# Settings: PR-UAS-bla HEK293T viability, CellTiter-Glo luminescence, 16 h; series mostly up to 92.4 µM; activity change, negative = cytotoxicity: at the top concentration
# Description: National Center for Advancing Translational Sciences [NCATS]
# NIH Chemical Genomics Center [NCGC]
# U.S. Environmental Protection Agency [EPA]
# National Institutes of Environmental Health Sciences [NIEHS]
# National Toxicology Program [NTP]
# U.S. Food and Drug Administration [FDA]
# Progesterone receptor (PR), a nuclear hormone receptor, plays an important role in development, metabolic homeostasis and reproduction. It is activated by the steroid hormone progesterone. Endocrine disrupting chemicals (EDCs) and their interactions with steroid hormone receptors like PR causes disruption of normal endocrine function. To identify the compounds that stimulate PR signaling, a PR-UAS-bla GripTite cell line i.e. PR-UAS-bla HEK293T (Invitrogen, Carlsbad, CA, USA) containing a beta-lactamase reporter gene under the control of an UAS response element was used to screen Tox21 10K compound library. The cytotoxicity of the Tox21 compound library against the PR-bla cell line was tested in parallel by measuring the cell viability using CellTiter-Glo assay in the same wells.
# Tox21 Assay Protocol Summary:
# PR-UAS-bla HEK293T cells were dispensed at 3,000 cells/5 uL of assay medium containing 2% charcoal stripped FBS per well into black wall/clear-bottom 1536-well plates using a Multidrop Combi (ThermoFisher Scientific, Waltham, MA) dispenser. After the assay plates were incubated at a 37C and 5% CO2 for 6 hr, 23 nL of compounds dissolved in DMSO, positive controls or DMSO only was transferred to the assay plate by a Pintool station (Kalypsys, San Diego, CA). The plates were incubated at 37C and 5% CO2 for 16 hr. Then 1 uL of LiveBLAzer B/G FRET substrate was added using a Flying Reagent Dispenser (FRD, Aurora Discovery, San Diego, CA), the plates were incubated at room temperature for 2 hours, and fluorescence intensity was measured by an Envision plate reader (PerkinElmer, Shelton, CT). For cell viability readout that measures cytotoxicity, 4 uL/well of CellTiter-Glo reagent was added into the assay plates using a FRD. After 30 min incubation at room temperature, the luminescence intensity in the plates was measured using a ViewLux (PerkinElmer) plate reader.
# % is scaled to controls: 0 for no effect and ±100 for the full control effect.
row,SMILES,"activity change, negative = cytotoxicity"
1,CNCc1ccccc1,-8.3% [at 42.5 µM] (inactive)
2,C=C(C)C(=O)OCCCCCCOC(=O)C(=C)C,-2.5% (inactive)
3,O=c1[nH]c(=O)c2[nH]c(=O)[nH]c2[nH]1,-1.97% [at 8.39 µM] (inactive)
4,CCOC(=O)CCCCCCCCC(=O)OCC,1.17% (inactive)
5,CC(=O)OCC(=O)[C@@]1(O)[C@H](OC(C)=O)C[C@H]2[C@@H]3CCC4=CC(=O)C=C[C@]4(C)[C@@]3(F)[C@@H](O)C[C@@]21C,-0.0354% [at 42.5 µM] (inactive)
6,Cn1c(=O)c2c(ncn2CC2OCCO2)n(C)c1=O,1.05% [at 42.5 µM] (inactive)
7,COc1cc(C=O)ccc1OC(=O)C(C)C,-0.593% (inactive)
8,C1=C\CC/C=C\CC/1,0.714% (inactive)
9,CCN(CC)C(=O)C1CN2CCc3cc(OC)c(OC)cc3C2CC1OC(C)=O (stereo not given),3.85% [at 42.5 µM] (inactive)
10,CC1CCC(C(C)(C)S)C(=O)C1 (stereo not given),-16.6% (inactive)
11,CCC(C)(CCC(C)C)C(=O)[O-].CCC(C)(CCC(C)C)C(=O)[O-].[Zn+2] (stereo not given),-7.1% (inactive)
12,C=CCOc1cc(Cl)ccc1C(=O)NCCN(CC)CC,-10.6% [at 42.5 µM] (inactive)
13,CC(=O)Nc1ncc([N+](=O)[O-])s1,4.7% [at 42.5 µM] (inactive)
14,CC(C)C(=O)Nc1cccc(C(F)(F)F)c1,-0.0706% [at 42.5 µM] (inactive)
15,O=c1cc(O)c(Cl)c[nH]1,20.6% [at 42.5 µM] (inactive)
16,NC(=O)C1(N2CCCCC2)CCN(CCCC(=O)c2ccc(F)cc2)CC1,-3.74% [at 42.5 µM] (inactive)
17,CCCCCCCCCCCCCCCC(=O)NCCO,6.28% [at 42.5 µM] (inactive)
18,CC(=O)OC(C)c1ccccc1 (stereo not given),0.927% (inactive)
19,O=C(O)C(=O)Nc1cccc(-c2nn[nH]n2)c1,7.24% [at 42.5 µM] (inactive)
20,C1CCN2C[C@@H]3C[C@@H](CN4CCCC[C@@H]34)[C@H]2C1,-20.4% [at 42.5 µM] (inactive)

row,SMILES,"activity change, negative = cytotoxicity"
1,NC(Cc1c[nH]c2ccccc12)C(=O)O (stereo not given),-2.42% [at 42.5 µM] (inactive)
2,CCOC(=O)CC(CC(=O)OCC)(OC(C)=O)C(=O)OCC,2.71% (inactive)
3,O=CO,21.2% [at 8.39 µM] (inactive)
4,O=CN1CCOCC1,13.4% (inactive)
5,COc1ccc(N=Nc2cc(C)c(N=Nc3ccc(S(=O)(=O)O)cc3)cc2OC)cc1,-23.3% (inactive)
6,FC(F)(F)/C(=N\OCC1OCCO1)c1ccc(Cl)cc1,-1.85% (inactive)
7,CC(C)=CC(C)(C)C,0.334% (inactive)
8,Nc1ccc(/C=C/c2ccc(N)cc2S(=O)(=O)O)c(S(=O)(=O)O)c1,-4.84% [at 0.349 µM] (inactive)
9,BrC/C=C/CBr,0% [at 19 µM] (inactive)
10,O=c1[nH]c(=O)c2ccccc2o1,1.59% [at 42.5 µM] (inactive)
11,CC(C)COC(=O)CC(C(=O)OCC(C)C)S(=O)(=O)O (stereo not given),10.7% (inactive)
12,CC1=NN(c2ccc(S(=O)(=O)O)cc2)C(=O)C1N=Nc1ccccc1 (stereo not given),0.592% (inactive)
13,CCCCC(CC)COC(=O)c1ccccc1 (stereo not given),20.6% (inactive)
14,NS(=O)(=O)c1ccc(Cl)c(S(N)(=O)=O)c1,-7.98% [at 42.5 µM] (inactive)
15,CCCCCCCC/C=C\CCCCCCCC(=O)OC[C@@H](O)[C@H]1OC[C@H](O)[C@H]1O,55.7% (inactive)
16,COC(OC)C(C)c1ccccc1 (stereo not given),-3.44% (inactive)
17,C=C[C@@H](C)CCC=C(C)C,1.27% (inactive)
18,CC(=O)N1CCN(c2ccc(O)cc2)CC1,-1.12% [at 42.5 µM] (inactive)
19,CC(=O)N(CC(O)CO)c1c(I)c(C(=O)NCC(O)CO)c(I)c(C(=O)NCC(O)CO)c1I (stereo not given),-4% [at 42.5 µM] (inactive)
20,C=C(C)[C@@H]1CC[C@@H](C)C[C@@H]1O,14.3% (inactive)
